In all, about 220,000 compounds went through this assay and about 770 (0.35%) were called active. No stated cut-off is given here; in the data, active means activation above about 11%; inactive means the rest. The entries come from a sample that favours actives as a whole.

In this experiment the target is Sphingosine 1-phosphate receptor 4 (Homo sapiens) (UniProt O95977). The experiment can be described thus: S1P4 receptor agonists, primary screen, cell-based (AID 1509).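 Further: 0% = DMSO vehicle and 100% = reference agonist.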 Particulars: S1P4-expressing cell line, agonist reporter assay; at 4.98 µM; active compounds read high. A general note: In a reporter assay the amount or activity of a reporter protein is the signal.
Sphingosine 1-phosphate receptor 4 (Homo sapiens), sequence (O95977 whole entry, looked up): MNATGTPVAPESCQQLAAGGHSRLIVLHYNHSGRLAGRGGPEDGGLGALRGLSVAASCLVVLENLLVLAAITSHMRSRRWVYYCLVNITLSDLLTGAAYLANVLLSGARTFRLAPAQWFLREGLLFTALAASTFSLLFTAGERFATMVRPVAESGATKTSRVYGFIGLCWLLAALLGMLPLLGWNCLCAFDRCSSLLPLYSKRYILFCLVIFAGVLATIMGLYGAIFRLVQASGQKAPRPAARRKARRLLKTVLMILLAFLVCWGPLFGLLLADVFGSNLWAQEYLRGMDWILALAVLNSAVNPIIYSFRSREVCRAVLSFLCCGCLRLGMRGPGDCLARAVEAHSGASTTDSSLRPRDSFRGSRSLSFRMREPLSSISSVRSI
For the compound `CC(C)(C)OC(=O)N1CCC(NC(=O)c2[nH]cnc2C(=O)N[C@@H](Cc2ccccc2)C(=O)OCc2ccccc2)CC1`, the activation was 0.67% (inactive).
The figure for `N#Cc1ccccc1Sc1ccccc1C(=O)OCC(=O)NC1CCCCC1` is 2.4% (inactive); for `Cc1csc(/N=C/N(C)C)c1C#N` it is 0.51% (inactive).
The figure for `COc1ccccc1N1N=C(c2cccs2)CC1c1ccccc1` (stereo not drawn) is 7.12% (inactive); for `CC(=O)Nc1ccc(Nc2c3ccccc3nc3ccccc23)cc1` it is 4.18% (inactive); for `O=C1C(Cc2ccc(O)cc2)NC(=S)N1Cc1ccccc1` (stereo not drawn) it is 0.05% (inactive).
Regarding `O=C(NC1CCCCC1)C1CCCN(S(=O)(=O)c2ccc(Br)s2)C1` (stereo not drawn), the activation is 1.69% (inactive).
Turning to `COc1ccc(N2C(=O)C(Cc3ccccc3)NC2=S)cc1` (stereo not drawn), the activation is 18.3% (active).
The figure for `Cc1ccc(NC(=O)Nc2ccccc2)c(Br)c1` is 19.4% (active); for `COc1ccccc1CNC(=O)CCn1c(=O)sc2ccccc21` it is -0.92% (inactive); for `CC(C)(C)n1cnnc1Sc1ccc([N+](=O)[O-])cn1` it is -0.36% (inactive).
For the compound `COc1ccc(CCNC(=O)C(Sc2ccccn2)c2ccccc2)cc1OC` (stereo not drawn), the activation was -2.85% (inactive).
As to `CCc1ccc(NC(=O)N[C@H](C(=O)O)C(C)CC)cc1` (stereo partly drawn), the activation is -0.3% (inactive).
In the case of `O=C(Nc1ccc(Br)cc1)c1cccc(NC(=O)C2C3CC4OC(=O)C2C4C3)c1` (stereo not drawn), the activation is 1.27% (inactive).
Next, `Cc1ccc(S(=O)(=O)NC(=O)Nc2nc(-c3ccc(F)c(F)c3)cs2)cc1`: 1.19% (inactive); `N/C(=N\OC(=O)c1ccc([N+](=O)[O-])cc1)c1ccccn1`: -0.02% (inactive).
Regarding `Cc1ccc(/C([O-])=C(/C(=S)NCc2ccco2)[n+]2ccccc2)cc1[N+](=O)[O-]`, the activation is 0.47% (inactive).
Next, `Fc1ccc(Nc2nnns2)cc1`: 1.1% (inactive); `COc1ccc(C2CC(c3cccs3)=NN2c2ccccc2)cc1` (stereo not drawn): 11.6% (active).
Next, `O=C(CN1CCN(S(=O)(=O)c2ccc(Cl)s2)CC1)NCc1ccc(Cl)cc1`: 0.73% (inactive); `NNC(=O)c1ccc(COCC(F)(F)C(F)F)cc1`: -0.58% (inactive); `COc1ccccc1CNC(=O)c1cc(=O)c2ccccc2o1`: 0.7% (inactive).
The figure for `Cc1ccc(SCC(=O)Nc2ccc3c(c2)OCCO3)cc1` is -0.03% (inactive).
Take `CSCc1ccc(C(=O)Nc2cc(C)cc(C)c2)cc1`: the activation was 0.79% (inactive).
The figure for `CN(C)c1nc(-c2cccnc2)nc(-c2ccc(Cl)cc2)c1C#N` is 0.37% (inactive).
Next, `CCC(C)(C)NC(=O)C1c2ccccc2Oc2ccccc21`: 0.03% (inactive); `O=C(Nc1ccc(N2CCOCC2)cc1)c1ccc2c(c1)OCO2`: 1.77% (inactive).
For `CC(=O)c1ccc(N2CCN(C(=O)c3ccc4nc[nH]c4c3)CC2)cc1`, the activation was 0.76% (inactive).
Next, `COCCN(CCOC)S(=O)(=O)c1ccc(/C(O)=C(\C#N)c2nc3ccccc3[nH]2)cc1`: 0.35% (inactive); `O=C(NNC(=O)C1C2CCC(C2)C1C(=O)O)c1ccc(Cl)cc1` (stereo not drawn): 1.68% (inactive).
The figure for `COc1ccc(/C=C2\N=C3CCCN3C2=O)cc1` is 0.59% (inactive); for `Cc1cc2c(cc1C)N(Cc1ccccc1)C1=NCCCN12` it is -0.25% (inactive); for `Cc1ccc(-n2c(C)cc(C(=O)CN3C(=O)C(=O)N(C4CCCC4)C3=O)c2C)cc1` it is 0.78% (inactive).
In the case of `C=CCn1c(SCn2nnc3ccccc3c2=O)nnc1-c1ccc(Cl)cc1`, the activation is 19% (active).
Next, `O=C(NNS(=O)(=O)c1ccccc1)c1cnn(-c2ccc(Cl)cc2)c1C(F)(F)F`: 1.09% (inactive); `O=C1COc2ccc(C(=O)COC(=O)C3CC(O)CN3S(=O)(=O)c3ccc(Cl)cc3)cc2N1` (stereo not drawn): 1.17% (inactive).
Next, `CCOC(=O)N1CCN(c2c(NCCN3CCN(c4ccccc4F)CC3)c(=O)c2=O)CC1`: 1.24% (inactive); `CSc1sc(C(=O)NNC(=O)c2ccc(Cl)cc2)c2c1C=CCC2`: 13.5% (active); `C/C(CCC(=O)OC[C@H]1O[C@H](C#Cc2ccccc2)C=C[C@@H]1Oc1ccc(C)cc1)=N\OC[C@@H](O)[C@H]1O[C@@H]2OC(C)(C)O[C@@H]2[C@H]1O`: 0.09% (inactive).
For the compound `CCN(CC)S(=O)(=O)c1cccc(-c2n[nH]c(=S)n2/N=C/c2ccc(C(=O)OC)cc2)c1`, the activation was 0.89% (inactive).
Next, `NC(=O)C1=C[C@H](c2csc3ccccc23)C[C@H](OCc2ccc(CO)cc2)O1`: 3.3% (inactive).
Next, `O=C(/C(=C/c1cccc(Cl)c1)c1nc2ccccc2[nH]1)c1ccccc1`: -0.48% (inactive); `COC(=O)C1=C(C)N(C)C(=O)NC1c1ccc([N+](=O)[O-])o1` (stereo not drawn): 0.41% (inactive); `O=C(OCc1ccc([N+](=O)[O-])cc1)c1ccccn1`: -1.16% (inactive).
The figure for `Cc1cc(C)c(C#N)c(SCC(=O)NN2CC(=O)N(c3ccccc3F)CC2=O)n1` is 55.1% (active).
As for `CC(C)(C)C(=O)NCCCNc1ccc([N+](=O)[O-])cc1`, the activation was 0.65% (inactive).
With `CCn1c(CNC(=O)c2ccco2)nnc1SCC(=O)Nc1cccc(F)c1`, the activation was 1.91% (inactive).
Next, `CCCC(c1nnnn1C(C)(C)C)N1CCN(Cc2ccccc2)CC1` (stereo not drawn): 0.72% (inactive); `Cc1cc(C)nc(N(C#N)CC(=O)Nc2ccccc2)n1`: 14.7% (active).
Next, `CCCCCNC(=O)c1cccnc1SCC(=O)Nc1ccccc1OC`: 19.3% (active).
Consider `O=C(CSc1ccccc1)Nc1cc(Cl)ccc1Oc1ccccc1`, for which the activation is 0.59% (inactive).
Take `CC1CN(C(=O)c2ccccc2NS(=O)(=O)c2cccc([N+](=O)[O-])c2)CC(C)O1` (stereo not drawn): the activation is 1.5% (inactive).
As to `CC1CCCN(CC(O)COc2ccc3c(c2)OCO3)C1` (stereo not drawn), the activation is 0.61% (inactive).
Next, `Cc1ccc2c(c1)nnc1nnc(SCC(=O)O)n12`: 0.65% (inactive).
Next, `Cc1ccccc1OCCC(=O)OCC(=O)NC(C)c1ccccc1` (stereo not drawn): -1.6% (inactive); `Cc1noc(C)c1COC(=O)c1cc2ccccc2cc1O`: -2.59% (inactive); `Cc1ccsc1/C=N/n1c(=S)[nH]nc(C)c1=O`: 3.22% (inactive).
Next, `Cn1c(SCC(=O)N2CCOCC2)nnc1-c1ccc2ncccc2c1`: 1.83% (inactive); `CCC(C)NC(=O)C1c2ccccc2Oc2ccccc21` (stereo not drawn): 15.7% (active).
Consider `COCCn1c(SCc2nnc(-c3ccc(OC)c(OC)c3)o2)nc2sc3c(c2c1=O)CCC3`, for which the activation is 1.63% (inactive).
In the case of `COCCNC(=O)c1ccc(-n2c(SCc3cccnc3)nc3ccccc3c2=O)cc1`, the activation is 1.25% (inactive).
In the case of `CCC(=O)Oc1cccc(C(=O)Nc2ccc(-c3nnc(-c4ccco4)o3)cc2)c1`, the activation is 1.45% (inactive).
Consider `COc1ccc(C2CC(c3cccs3)=NN2c2ccc(F)cc2)cc1OC` (stereo not drawn), for which the activation is 19.4% (active).
The figure for `CCn1c(Cc2ccccc2)nnc1SCC(=O)Nc1ccccc1` is -2.58% (inactive); for `O=C(COC(=O)C1CCN(S(=O)(=O)c2ccc3c(c2)OCCO3)CC1)Nc1ccccc1OC(F)F` it is 2.37% (inactive).
With `CCN(CC)CCNC(=O)c1sc2ncn(CC(=O)Nc3ccc(C)c(Cl)c3)c(=O)c2c1C`, the activation is -1.34% (inactive).
The figure for `CC(C)c1ccc(NC(=S)NC2CC3C=CC2C3)cc1` (stereo not drawn) is -1.16% (inactive); for `COC(=O)[C@@H]1CC[C@H](C)[C@@H](c2ccc(C)cc2)N1C(=O)c1ccc(/C=N/O[C@H](C)c2cn([C@@H]3COC[C@H]3O)nn2)cc1` it is 44.7% (active).
Next, `O=[N+]([O-])c1ccc(F)cc1Oc1nc(-c2cccnc2)nc2ccccc12`: 0.24% (inactive); `Cn1c(=O)c2c(nc(N3CCOCC3)n2CCNC2=NCCC2)n(C)c1=O`: -3.47% (inactive); `NC(=O)c1ccc(-c2csnn2)cc1`: -0.31% (inactive).
`COc1ccc(S(=O)(=O)NC(C)C)cc1C(=O)NC1CCCCC1`: the activation was 1.54% (inactive).
With `O=c1cc(N2CCCCC2)c(-c2ccccc2)nn1Cc1cccc(F)c1`, the activation was 0.58% (inactive).
With `Cc1cc(NC(=O)c2cc(-c3cccs3)on2)nn1Cc1ccc(Cl)cc1`, the activation was 13.1% (active).
Consider `COc1ccc(-n2c(C)cc(C(=O)COC(=O)c3cc(OC)c(OC)cc3NC(=O)c3cccs3)c2C)cc1`, for which the activation is -0.44% (inactive).
The figure for `O=C(Nc1ccc(NC(=O)c2ccco2)c(Cl)c1)c1cccc([N+](=O)[O-])c1` is 1.27% (inactive); for `C=CCNC(=O)c1ccccc1NC(=O)c1ccc(Cl)c(S(=O)(=O)Nc2cccc(C)c2C)c1` it is 2.53% (inactive).
Turning to `Cc1ccc(C(=O)NC(=S)Nc2ccccc2C)cc1`, the activation is 1.14% (inactive).
As to `O=C(COC(=O)c1ccco1)NCc1ccc(Cl)cc1`, the activation was 0.62% (inactive).
Consider `O=C(c1cc(-c2cccs2)on1)N1CCCCC1`, for which the activation was 0.14% (inactive).
The figure for `CNS(=O)(=O)c1ccc(NC(=O)C2CC(=O)N(c3ccc(Cl)cc3)C2)cc1` (stereo not drawn) is -4.58% (inactive); for `COc1ccc(C2=NN(c3ccccc3)C(c3cccs3)C2)cc1` (stereo not drawn) it is 1.42% (inactive).
Next, `COc1ccc(C2CC(c3cccs3)=NN2c2nc(C)c(C(C)=O)s2)cc1OC` (stereo not drawn): 2.99% (inactive); `Cc1ccc(Cn2ccc(NC(=O)c3cc(C(C)C)on3)n2)cc1`: -0.1% (inactive); `O=C(CC1C(=O)NCCN1CC(c1ccccc1)c1ccccc1)NCCc1cn[nH]c1` (stereo not drawn): -1.81% (inactive).
Next, `CCCCCc1nnc(NC(=O)c2ccc(=O)n(C)n2)s1`: 0.34% (inactive).
With `O=C(O)/C=C/c1ccc(S(=O)(=O)N2CCCCCC2)cc1`, the activation is 1.37% (inactive).
With `Cc1c(C(=O)Nc2cccc(-c3nnc4n3CCCCC4)c2)oc2ccccc12`, the activation was 2.38% (inactive).
Next, `O=c1c2ccccc2nnn1CSc1nnnn1-c1ccccc1`: 0.58% (inactive); `COc1ccc(C(C(=O)NC(C)(C)C)N(C(=O)Cn2nnc3ccccc32)c2ccc(C(C)=O)cc2)cc1O` (stereo not drawn): 0.1% (inactive); `COc1ccc(CCn2c(NN=C3CCCC3)nc3c2c(=O)[nH]c(=O)n3C)cc1`: -1.13% (inactive).
The figure for `c1ccc2c(c1)OCCOCCOCCO2` is 0.22% (inactive); for `CN(Cc1ccccc1)C(=O)COC(=O)c1ccccc1Nc1ccccc1` it is -0.61% (inactive).

Values taken from PubChem BioAssay AID1509 (The Scripps Research Institute Molecular Screening Center, 2009).
